Source: the supplement of paper PMC13380429

Test system: Vero E6 infected with SARS-CoV-2
Assay: inhibition of SARS-CoV-2 cytopathic effect; higher = more antiviral protection, active = above 15
Conditions: 48 h

Measured: inhibition of SARS-CoV-2 cytopathic effect

CCCC(=O)N1CCCN(c2nc(N)c3cc(OC)c(OC)cc3n2)CC1 [bunazosin]
inactive: 1 nM -0.32% | 8.33 nM -1.38% | 100 nM 1.21% | 833.33 nM 0.02% | 10000 nM 0.07%

O=c1[nH]c2ccccc2n1C1CCN(CCOc2ccccc2)CC1 [oxiperomide]
inactive: 1 nM -1.51% | 8.33 nM -1.1% | 100 nM -2.1% | 833.33 nM -0.51% | 10000 nM 2.21%

O=C(NC[C@H](O)CN1CCc2ccccc2C1)c1cc(NC2COC2)ncn1
inactive: 1 nM -3.14% | 8.33 nM -1.3% | 100 nM -2.1% | 833.33 nM -3.82% | 10000 nM -1.65%

CC(=O)OCC(=O)[C@@]1(O)CC[C@H]2[C@@H]3CCC4=CC(=O)C=C[C@]4(C)[C@@]3(Cl)[C@@H](Cl)C[C@@]21C [dichlorisone-acetate]
inactive: 1 nM -1.93% | 8.33 nM -2.25% | 100 nM -3.39% | 833.33 nM -2.97% | 10000 nM -2.91%

Cc1nc(Nc2n[nH]c3c2CN(C(=O)N[C@H](CN(C)C)c2ccccc2)C3(C)C)c2sccc2n1
inactive: 1 nM 3.94% | 8.33 nM -1.34% | 100 nM -3.76% | 833.33 nM -4.38% | 10000 nM -7.39%

CCOC(=O)CC(=O)N1CCSC1COc1ccccc1OC (stereo not given) [moguisteine]
inactive: 1 nM -0.34% | 8.33 nM 0.03% | 100 nM -3.76% | 833.33 nM -0.38% | 10000 nM 0.52%

NC(=O)[C@@H](CC1CC1)[C@@H](CCC(F)(F)F)C(=O)N[C@H]1N=C(c2ccccc2)c2cccc(F)c2NC1=O
inactive: 1 nM -0.36% | 8.33 nM -1.04% | 100 nM -3.47% | 833.33 nM -3.05% | 10000 nM -5.54%

NCc1ccc(S(N)(=O)=O)cc1 [mafenide]
inactive: 1 nM 0.46% | 8.33 nM 1.5% | 100 nM 1.54% | 833.33 nM 2.7% | 10000 nM -2.32%

CC1(C)S[C@@H]2[C@H](NC(=O)[C@H](N)c3ccccc3)C(=O)N2[C@H]1C(=O)O [ampicillin]
inactive: 1 nM 0.57% | 8.33 nM 1.76% | 100 nM -0.8% | 833.33 nM -1.53% | 10000 nM 0.38%

CCC(NC(C)C)C(O)c1ccc(O)c2[nH]c(=O)ccc12 (stereo not given) [procaterol]
inactive: 1 nM -1.54% | 8.33 nM 0.18% | 100 nM -2.76% | 833.33 nM -0.33% | 10000 nM -1.47%

Cc1cc2sc(NC(=O)Cc3ccccc3)nc2cc1Cl
inactive: 1 nM 2.05% | 8.33 nM 2.12% | 100 nM 2.19% | 833.33 nM 0.81% | 10000 nM 3.87%

CCCCCCCCNC(=O)/C(C#N)=C/c1cn(CCCN(C)C)c2ccccc12 [dynole-34-2]
inactive: 1 nM 5.01% | 8.33 nM 2.28% | 100 nM 2.72% | 833.33 nM 0.28% | 10000 nM 12.6%

Nc1nc(O)c2nc(Br)n([C@@H]3O[C@@H]4COP(=O)(O)O[C@H]4[C@H]3O)c2n1 [8-bromo-cGMP]
inactive: 1 nM 0.61% | 8.33 nM 2.94% | 100 nM 2.06% | 833.33 nM 1.94% | 10000 nM 1.61%

O=S(=O)(O)c1cc(O)ccc1O [etamsylate]
inactive: 1 nM 0.18% | 8.33 nM -1.16% | 100 nM -0.81% | 833.33 nM 0.23% | 10000 nM 1.8%

CCOC(=O)[C@H](CCc1ccccc1)N[C@@H](C)C(=O)N1[C@H](C(=O)O)C[C@@H]2CCC[C@@H]21 [ramipril]
inactive: 1 nM -0.55% | 8.33 nM -0.01% | 100 nM -0.53% | 833.33 nM 5.34% | 10000 nM -2.38%

COc1ccc(-c2nc3cc(C4=NNC(=O)CC4C)ccc3[nH]2)cc1 (stereo not given) [pimobendan]
inactive: 1 nM 2.75% | 8.33 nM -1.84% | 100 nM -1.74% | 833.33 nM -1.51% | 10000 nM -0.67%

COc1cccc(C=NCCN=Cc2cccc(OC)c2[O-])c1[O-].[Cl-].[Mn+3]
inactive: 1 nM 2.33% | 8.33 nM 1.86% | 100 nM 0.89% | 833.33 nM 1.11% | 10000 nM 14.1%

CCn1cc(C(=O)O)c(=O)c2ccc(C)nc21 [nalidixic-acid]
inactive: 1 nM 0.83% | 8.33 nM 1.11% | 100 nM 0.89% | 833.33 nM 0.77% | 10000 nM -0.57%
